# Reference: PubChem BioAssay (NCI)
# The panel holds about 79,000 compounds, 15% with a hit somewhere; the sample as a whole holds those more often. Unmarked numbers belong to inactive results. Activity calls are given as the source filed them. No stated cut-off is given here; in the data, active means growth inhibition above about 70%; inactive means the rest.
# Assay: NCI Yeast Anticancer Drug Screen. Data for the rad50 strain (AID 155);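 further: 0% = growth of vehicle-only cultures of the same strain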
# Settings: S. cerevisiae rad50 strain growth inhibition, hits give high values
# Protocol: Growth inhibition of yeast strains with defined genetic alterations is measured as a screen for potential anti-cancer activity. Selected strains with alterations in DNA damage repair or cell cycle control were exposed to compounds and growth inhibition was measured relative to vehicle treated controls. The strain used in this assay is rad50
# [1] = at 5.0 µM (retest, dose inferred, filed as 0.5)
# [2] = at 50.0 µM (retest, dose inferred, filed as 5.0)
SMILES,growth inhibition [1],growth inhibition [2],growth inhibition (at 50.0 µM)
CCOc1ccc(N=Nc2c(C)nn(C(=S)SC)c2OCC)cc1,10%,54%,99.3% (active)
N#CC(C(=O)CCCC(=O)Nc1cccc([N+](=O)[O-])c1)c1cccc2ccccc12 (configuration not stated),8%,10%,32.5%
COc1ccc(C2=C(Cl)C(=O)N(c3ccc(C)cc3)C(=O)C2(Cl)Cl)cc1,14%,59%,83.3% (active)
COc1ccc(C2=NN(c3ccccc3)C[N+](c3ccc(C)cc3)=N2)cc1,6%,98% (active),97.5% (active)
O=C(O)CCC(=O)c1ccc2c(c1)CCCC2,-5%,-1%,71.7% (active)
CC(=O)NC1=C(Nc2ccc(-c3ccc(NC4=C(NC(C)=O)C(=O)c5ccccc5C4=O)cc3)cc2)C(=O)c2ccccc2C1=O,99% (active),98% (active),99.2% (active)
CCN(CC)c1ccc2nc3ccc(N(CC)CC)cc3[n+](-c3ccccc3)c2c1,97% (active),98% (active),92.1% (active)
O=C1/C(=C/c2ccc([N+](=O)[O-])cc2)Sc2scc(-c3cccc([N+](=O)[O-])c3)[n+]21,69%,98% (active),83.5% (active)
Cc1ccc(S(=O)(=O)NNC(=O)c2sc(-c3nc(C)c(C(=O)NNS(=O)(=O)c4ccc(C)cc4)s3)nc2C)cc1,2%,98% (active),7.3%
CCOC1(OCC)C(C)C(c2ccccc2)C(c2ccccc2)C1C (configuration not stated),-3%,-1%,79.3% (active)
Nc1cn(C2OC(CC(c3ccccc3)(c3ccccc3)c3ccccc3)C(O)C2O)c(=O)[nH]c1=O (configuration not stated),99% (active),99% (active),39%
CCOC(=O)c1ccc(-c2cccs2)n1C,-14%,6%,65.9%
N=c1c2ccccc2cc2c3ccccc3ccn12,45%,93% (active),97.3% (active)
CCCCOc1ccc(CC(O)CN2CCCCC2C)cc1 (configuration not stated),22%,49%,75.2% (active)
